Assay results reported in PubChem BioAssay (NCI).
This is part of a sample that, as a whole, favours compounds with a hit. Of some 83,000 tested, about 20% had one in any assay.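 Cells were grown in 96-well plates and exposed to the test compound at a single concentration for 48 hours; results are reported as percent growth, with values below 10 considered active.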 Calls of active or inactive are those of the source.

How the values were obtained:
Test in all cases: NCI-60 one-dose screen, 48 h (100 = growth as untreated, 0 = no growth, -100 = all killed)
Conditions in all cases: 10 µM unless noted
[1] = tested on: SR leukemia
[2] = tested on: RPMI-8226 leukemia
[3] = tested on: OVCAR-8 ovarian
[4] = tested on: OVCAR-5 ovarian
[5] = tested on: OVCAR-4 ovarian
[6] = tested on: SK-OV-3 ovarian
[7] = tested on: IGROV1 ovarian
[8] = tested on: OVCAR-3 ovarian
[9] = tested on: HS 578T breast
[10] = tested on: NCI/ADR-RES ovarian
[11] = tested on: T-47D breast
[12] = tested on: BT-549 breast
[13] = tested on: MDA-MB-435 melanoma
[14] = tested on: SW-620 colon
[15] = tested on: MCF7 breast
[16] = tested on: HCT-116 colon
[17] = tested on: HCC-2998 colon
[18] = tested on: KM12 colon

Measured: growth

N/C(=N\C(N)=N\c1nc2ccccc2s1)c1ccnc(Br)c1
active: [8] 9.06% | [13] -25.2%
inactive: [1] 25% | [2] 23.6% | [3] 33.8% | [4] 89.4% | [5] 59.1% | [6] 29.6% | [7] 25.8% | [9] 19.3% | [10] 20.1% | [11] 54.3% | [12] 41.9% | [14] 13.5% | [15] 16.6% | [16] 20.2% | [17] 70.3% | [18] 23.9%

N#C/C(=C\c1ccc(C(F)(F)F)cc1)c1cc2ccccc2[nH]1
inactive: [1] 95.7% | [2] 72% | [3] 101% | [4] 108% | [5] 92% | [6] 93% | [7] 94.5% | [8] 104% | [9] 104% | [10] 104% | [11] 89.8% | [12] 94.1% | [13] 97.1% | [14] 100% | [15] 77.4% | [16] 94.9% | [17] 116% | [18] 97.7%

Cc1cc2nc3c4cc([N+](=O)[O-])ccc4n(CCN(C)C)c3nc2cc1C
inactive: [9] 20.7% | [11] 10.6% | [12] 31.7%
active: [1] -16.7% | [2] -36.4% | [3] 8.77% | [4] -8.87% | [5] 9.25% | [6] 8.97% | [7] -33.6% | [8] -8.29% | [10] -13.4% | [13] -32.2% | [14] -5.68% | [15] 4.74% | [16] 2.59% | [17] -37.2% | [18] 5.62%

O=S(=O)(NCCCNc1nccc(-c2c(-c3cccc(F)c3)nc3sccn23)n1)c1cccc(F)c1
inactive: [1] 64.9% | [2] 28% | [3] 18.4% | [4] 110% | [5] 26.8% | [6] 66% | [7] 18.9% | [8] 50.7% | [9] 63.7% | [10] 17.6% | [12] 33.3% | [13] 24% | [14] 76.7% | [15] 33.7% | [16] 48% | [17] 99.3% | [18] 30%
active: [11] -2.25%

COc1cc2c(c(O)c1Cl)C(=O)c1c(O)cc(C[C@H](C)O)cc1[C@H]2[C@H]1c2cc(C[C@H](C)O)cc(O)c2C(=O)c2c1cc(OC)c(Cl)c2O
active: [4] 8.75% | [6] 8.1% | [8] -20.4% | [15] 7.74% | [16] 9.53%
inactive: [1] 12.3% | [2] 14.1% | [3] 12.8% | [5] 12.7% | [7] 10.4% | [9] 11% | [10] 71.3% | [11] 10.5% | [12] 17.2% | [13] 11.3% | [14] 17.8% | [17] 25.9% | [18] 11.2%

O=C(Nc1ccc(Cl)cc1)c1cc(NCc2cc(O)ccc2O)ccc1O
inactive: [3] 70.4% | [4] 116% | [5] 80.5% | [6] 103% | [7] 84.2% | [8] 48.8% | [9] 90% | [10] 82.9% | [11] 42.6% | [12] 35.8% | [13] 103% | [14] 89.9% | [15] 65.6% | [16] 91.3% | [17] 102% | [18] 76.8%
active: [1] 9.06% | [2] 4.92%

S=c1cc(S)c2cc(Br)ccc2[nH]1
inactive: [1] 94.1% | [2] 96.7% | [3] 91.5% | [4] 114% | [5] 92.6% | [6] 98.6% | [7] 89.5% | [8] 100% | [9] 109% | [10] 101% | [11] 84.5% | [12] 90.7% | [13] 95.5% | [14] 99.2% | [15] 88.7% | [16] 78.2% | [17] 102% | [18] 101%

COC(=O)C(OC(C)=O)C(OC(C)=O)c1ccc(OC)c(OC)c1 (stereo not drawn)
inactive: [1] 90.9% | [2] 103% | [3] 103% | [4] 108% | [5] 94.2% | [6] 110% | [7] 114% | [8] 104% | [9] 110% | [10] 94.1% | [11] 75.4% | [12] 104% | [13] 106% | [14] 118% | [15] 85.4% | [16] 81.8% | [17] 108% | [18] 102%

O=[N+]([O-])c1cc(Br)c2cccc3c2c1CC3
inactive: [1] 93.3% | [2] 109% | [3] 97% | [4] 99.4% | [5] 104% | [6] 114% | [7] 111% | [8] 108% | [9] 130% | [10] 114% | [11] 101% | [12] 114% | [13] 113% | [14] 107% | [15] 89% | [16] 106% | [17] 103% | [18] 109%

C=C1C(=O)O[C@H]2[C@H]1CC/C(COC(=O)NCc1c[nH]c3ccc(Cl)cc13)=C\CC[C@@]1(C)O[C@@H]21
active: [1] 7.4% | [2] -35.5% | [3] -59.2% | [4] -27.7% | [5] -54.7% | [7] -65.8% | [8] -87.2% | [11] -76.2% | [12] -65.6% | [13] -88.4% | [14] -74.3% | [16] -90.1%
inactive: [6] 90.5% | [9] 25.3% | [10] 48.1% | [15] 17.2% | [17] 70.4% | [18] 13.8%

COc1cc(/C=C\C(=O)O)ccc1OCc1ccccc1
inactive: [1] 97.7% | [2] 90.2% | [3] 93.7% | [4] 110% | [5] 108% | [6] 102% | [7] 103% | [8] 104% | [9] 101% | [10] 101% | [11] 82.1% | [12] 112% | [13] 119% | [14] 105% | [15] 96% | [16] 95.2% | [17] 104% | [18] 104%

NC1=NN=C(N)C1=Cc1cc2ccccc2n2nnnc12
inactive: [1] 94.4% | [2] 105% | [3] 98.1% | [4] 108% | [5] 105% | [6] 91.7% | [7] 103% | [8] 105% | [9] 94.7% | [10] 105% | [11] 88.4% | [12] 94.7% | [13] 108% | [14] 98.2% | [15] 89.9% | [16] 104% | [17] 108% | [18] 105%

COc1ccc(C(=O)c2cc(C)c(OC)c(C)c2)c(OC)c1OC(=O)C(Cl)Cl
active: [6] -2.06% | [8] -4.52% | [10] -3.92% | [13] -28.4% | [16] 1.56% | [17] 9.93% | [18] 8.08%
inactive: [1] 16% | [2] 23.4% | [3] 10.1% | [4] 45.2% | [5] 46.7% | [7] 22.3% | [9] 20.5% | [11] 59.5% | [12] 11.4% | [14] 20% | [15] 12.4%

COc1cc2c(=O)n(CCN)c3c4cc5c(cc4ccc3c2cc1OC)OCO5
inactive: [6] 16.6% | [9] 25.8% | [11] 27.1% | [12] 35.2% | [15] 17.6% | [17] 44.9%
active: [1] -26% | [2] -41.7% | [3] -49.9% | [4] -76.9% | [5] -76% | [7] -75.6% | [8] -79.3% | [10] -37.3% | [13] -91% | [14] -75.6% | [16] -70.9% | [18] -64%

CN1CCN(C(=O)[C@]23CCC(C)(C)C[C@H]2C2=CC[C@@H]4[C@@]5(C)C/C(=C/c6ccncc6)C(=O)C(C)(C)[C@@H]5CC[C@@]4(C)[C@]2(C)CC3)CC1
active: [1] 7.07% | [2] 7.22%
inactive: [3] 55.3% | [4] 86.9% | [5] 57.4% | [6] 77.6% | [7] 74.4% | [8] 47.2% | [9] 50.4% | [10] 56.3% | [11] 37% | [12] 80.2% | [13] 48.2% | [14] 33.8% | [15] 18.1% | [16] 16.4% | [17] 43.8% | [18] 45.8%

C=C1C(=O)O[C@H]2[C@H]1CC/C(COC(=O)NCCc1c[nH]c3ccc(OC)cc13)=C\CC[C@@]1(C)O[C@@H]21
active: [2] -18.4% | [5] -13.1% | [7] -5.2% | [8] -74.3% | [11] -35.3% | [12] -22.1% | [14] -56.2% | [16] -82.5%
inactive: [1] 11.6% | [3] 20.4% | [4] 51.8% | [6] 118% | [9] 79.9% | [10] 83.5% | [13] 14.7% | [15] 26.9% | [17] 75.1% | [18] 63.1%
